PubChem BioAssay AID1159580 (chemical genetic matrix, 2015)
Where “and” joins values, the source holds several entries; their conditions need not be identical. Equal entries are not always repeated. Screen size: about 5,500 compounds; about 2,000 (36%) were called active. Not shown: some 18% with an inconclusive outcome. No stated cut-off is given here; in the data, active means normalized growth mostly below about 0.91 (no sharp cut-off); inconclusive means no clear call, values can overlap the other calls; inactive means mostly above about 0.92. This is one part of the list.

Assay: chemical genetic growth profiling, strain panel (AID 1159580);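 further: tested at 20 µM; growth read once vehicle control cultures reached saturation at 30 °C; 1 = growth at the plate median or of vehicle wells; lower values mean less growth of the strain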
Conditions: growth OD

Measured: normalized growth

O=[N+]([O-])c1cc(O)c(O)c([N+](=O)[O-])c1
inactive: S. cerevisiae deletion strains, locus YJL187C, strain SWE1 (second series), active compounds read low 1.02 | S. cerevisiae deletion strains, locus YJL187C, strain SWE1, active compounds read low 1.01 | S. cerevisiae deletion strains, locus YJR075W, strain HOC1, active compounds read low 1.05 | S. cerevisiae deletion strains, locus YKL009W, strain mrt4, active compounds read low 1.01 | S. cerevisiae deletion strains, locus YKL068W, active compounds read low 0.974 | S. cerevisiae deletion strains, locus YKL085W, strain MDH1 (second series), active compounds read low 0.97 | S. cerevisiae deletion strains, locus YKL085W, strain MDH1, active compounds read low 0.97 | S. cerevisiae deletion strains, locus YKL160W, strain elf1, active compounds read low 1 | S. cerevisiae deletion strains, locus YKR001C, strain vps1, active compounds read low 1 | S. cerevisiae deletion strains, locus YKR026C, strain gcn3, active compounds read low 1.01 | S. cerevisiae deletion strains, locus YKR091W, strain srl3, active compounds read low 1.01 | S. cerevisiae deletion strains, locus YLL001W, strain dnm1, active compounds read low 1.01 | S. cerevisiae deletion strains, locus YLL026W, active compounds read low 0.999 | S. cerevisiae deletion strains, locus YLL041C, strain sdh2, active compounds read low 1.01 | S. cerevisiae deletion strains, locus YLR027C, strain aat2, active compounds read low 1.02 | S. cerevisiae deletion strains, locus YLR039C, strain RIC1, active compounds read low 0.958 | S. cerevisiae deletion strains, locus YLR058C, strain SHM2, active compounds read low 1.01 | S. cerevisiae deletion strains, locus YLR102C, strain apc9, active compounds read low 0.98 | S. cerevisiae deletion strains, locus YLR221C, strain rsa3, active compounds read low 1.06 | S. cerevisiae deletion strains, locus YLR258W, strain gsy2, active compounds read low 1.06 | S. cerevisiae deletion strains, locus YLR262C, strain YPT6 (second series), active compounds read low 0.996 | S. cerevisiae deletion strains, locus YLR262C, strain YPT6, active compounds read low 0.959 | S. cerevisiae deletion strains, locus YLR268W, strain sec22, active compounds read low 0.972 | S. cerevisiae deletion strains, locus YLR320W, strain mms22, active compounds read low 1.06 | S. cerevisiae deletion strains, locus YLR330W, strain CHS5, active compounds read low 1.01 | S. cerevisiae deletion strains, locus YLR342W, strain FKS1 (second series), active compounds read low 0.951 | S. cerevisiae deletion strains, locus YLR342W, strain FKS1, active compounds read low 1.01 | S. cerevisiae deletion strains, locus YLR357W, strain rsc2, active compounds read low 1.03 | S. cerevisiae deletion strains, locus YLR370C, strain arc18, active compounds read low 1.01 | S. cerevisiae deletion strains, locus YLR371W, strain rom2, active compounds read low 0.979 | S. cerevisiae deletion strains, locus YLR384C, strain iki3, active compounds read low 1.01 | S. cerevisiae deletion strains, locus YLR418C, strain cdc73, active compounds read low 0.908 | S. cerevisiae deletion strains, locus YML016C, strain PPZ1, active compounds read low 1.01 | S. cerevisiae deletion strains, locus YML032C, strain rad52, active compounds read low 1.01 | S. cerevisiae deletion strains, locus YML120C, strain ndi1, active compounds read low 1.03 | S. cerevisiae deletion strains, locus YML124C, strain tub3, active compounds read low 0.973 | S. cerevisiae deletion strains, locus YMR058W, strain fet3, active compounds read low 1.04 | S. cerevisiae deletion strains, locus YMR078C, strain ctf18, active compounds read low 0.985 | S. cerevisiae deletion strains, locus YMR125W, strain sto1, active compounds read low 1.01 | S. cerevisiae deletion strains, locus YMR129W, active compounds read low 1.01 | S. cerevisiae deletion strains, locus YMR205C, strain PFK2, active compounds read low 1.01 | S. cerevisiae deletion strains, locus YMR223W, strain ubp8, active compounds read low 0.971 | S. cerevisiae deletion strains, locus YMR231W, strain pep5, active compounds read low 1.02 | S. cerevisiae deletion strains, locus YMR263W, strain SAP30, active compounds read low 1.02 | S. cerevisiae deletion strains, locus YMR307W, strain GAS1, active compounds read low 0.97 and 1.01 | S. cerevisiae deletion strains, locus YNL067W, strain RPL9B, active compounds read low 1.02 | S. cerevisiae deletion strains, locus YNL071W, strain lat1, active compounds read low 1.02 | S. cerevisiae deletion strains, locus YNL153C, strain GIM3, active compounds read low 1.04 and 0.971 | S. cerevisiae deletion strains, locus YNL175C, strain NOP13, active compounds read low 0.976 | S. cerevisiae deletion strains, locus YNL197C, strain WHI3, active compounds read low 0.95 | S. cerevisiae deletion strains, locus YNL209W, strain ssb2, active compounds read low 1.02 | S. cerevisiae deletion strains, locus YNL224C, strain SQS1, active compounds read low 0.977 | S. cerevisiae deletion strains, locus YNL233W, strain BNI4, active compounds read low 1 | S. cerevisiae deletion strains, locus YNL248C, strain rpa49, active compounds read low 0.983 | S. cerevisiae deletion strains, locus YNL250W, strain rad50, active compounds read low 0.955 | S. cerevisiae deletion strains, locus YNL271C, strain bni1, active compounds read low 0.978 | S. cerevisiae deletion strains, locus YNL298W, strain CLA4, active compounds read low 0.994 | S. cerevisiae deletion strains, locus YNL307C, strain MCK1, active compounds read low 0.989 | S. cerevisiae deletion strains, locus YNL322C, strain KRE1 (second series), active compounds read low 1.02 | S. cerevisiae deletion strains, locus YNL322C, strain KRE1, active compounds read low 1 and 1.01 | S. cerevisiae deletion strains, locus YNR049C, strain mso1, active compounds read low 1 | S. cerevisiae deletion strains, locus YNR052C, strain pop2, active compounds read low 0.996 | S. cerevisiae deletion strains, locus YOL012C, strain htz1 1.22 | S. cerevisiae deletion strains, locus YOL147C, strain pex11, active compounds read low 0.981 | S. cerevisiae deletion strains, locus YOR001W, strain rrp6, active compounds read low 1.01 | S. cerevisiae deletion strains, locus YOR061W, strain CKA2, active compounds read low 1.01 | S. cerevisiae deletion strains, locus YOR069W, strain VPS5, active compounds read low 1 | S. cerevisiae deletion strains, locus YOR070C, strain gyp1, active compounds read low 1.03 | S. cerevisiae deletion strains, locus YOR080W, strain dia2, active compounds read low 1.02 | S. cerevisiae deletion strains, locus YOR083W, strain WHI5 (second series), active compounds read low 0.992 | S. cerevisiae deletion strains, locus YOR083W, strain WHI5, active compounds read low 1.01 | S. cerevisiae deletion strains, locus YOR106W, strain vam3, active compounds read low 0.983 | S. cerevisiae deletion strains, locus YOR136W, strain idh2, active compounds read low 0.981 | S. cerevisiae deletion strains, locus YOR144C, strain elg1, active compounds read low 0.979 | S. cerevisiae deletion strains, locus YOR184W, strain ser1, active compounds read low 0.985 | S. cerevisiae deletion strains, locus YOR265W, strain rbl2, active compounds read low 1.02 | S. cerevisiae deletion strains, locus YOR270C, strain vph1, active compounds read low 0.989 | S. cerevisiae deletion strains, locus YOR290C, strain snf2, active compounds read low 1.02 | S. cerevisiae deletion strains, locus YOR316C, strain cot1, active compounds read low 0.983 | S. cerevisiae deletion strains, locus YPL051W, strain arl3, active compounds read low 1.04 | S. cerevisiae deletion strains, locus YPL055C, strain LGE1, active compounds read low 1.01 and 1.06 | S. cerevisiae deletion strains, locus YPL078C, strain atp4, active compounds read low 0.992 | S. cerevisiae deletion strains, locus YPL106C, strain sse1, active compounds read low 1.07 | S. cerevisiae deletion strains, locus YPL240C, strain hsp82, active compounds read low 0.995 | S. cerevisiae deletion strains, locus YPR119W, strain clb2, active compounds read low 0.972 | S. cerevisiae deletion strains, locus YPR141C, strain kar3, active compounds read low 0.954 | S. cerevisiae deletion strains, locus YPR163C, strain tif3, active compounds read low 0.985 | S. cerevisiae deletion strains, locus YPR167C, strain met16, active compounds read low 0.971 | S. cerevisiae deletion strains, strain wtn01, active compounds read low 0.984 | S. cerevisiae strains, strain wild type, active compounds read low 1.01
